According to PubChem BioAssay (NCI):
This is part of a sample that, as a whole, favours compounds with a hit. Of some 79,000 tested, about 15% had one in any assay. Active and inactive are the calls of the source. Cut-off read from the data, not from the text of the source: active = growth inhibition above about 70%; inactive = the rest.

Legend:
[1] = NCI Yeast Anticancer Drug Screen. Data for the rad52 strain (AID 147);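 note: 0% = growth of vehicle-treated control cultures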; conditions: S. cerevisiae rad52 mutant growth inhibition, active compounds read high
How it was run: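 The repair-mutant yeast strain was incubated with compounds, then growth was read and inhibition derived relative to vehicle.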

[2] = NCI Yeast Anticancer Drug Screen. Data for the wt1 strain (AID 149);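 note: 0% = growth of vehicle-treated wt1 cultures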; conditions: S. cerevisiae wt1 strain (SPY 50644) growth inhibition, active compounds read high
How it was run: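 Readout: yeast growth inhibition, normalised to vehicle controls, in the wt1 strain exposed to test compounds.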

[3] = NCI Yeast Anticancer Drug Screen. Data for the rad50EPP+ strain (AID 151);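 note: 0% = growth of vehicle-treated control cultures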; conditions: S. cerevisiae rad50 mutant strain, active compounds read high
How it was run: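 Vehicle-normalised growth inhibition; rad50EPP+ yeast strain, altered in DNA damage repair, compound-treated.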

[4] = NCI Yeast Anticancer Drug Screen. Data for the mgt1 strain (AID 153); conditions: S. cerevisiae mgt1 mutant growth inhibition, active compounds read high
How it was run: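 Vehicle-normalized growth inhibition is determined in mgt1 yeast, a strain selected for a defined alteration in DNA repair or cell cycle control.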

[5] = NCI Yeast Anticancer Drug Screen. Data for the rad50 strain (AID 155);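 note: 0% = growth of vehicle-only cultures of the same strain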; conditions: S. cerevisiae rad50 strain growth inhibition, active compounds read high
How it was run: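 Compounds were tested on a yeast strain with an engineered DNA damage repair alteration; the reported value is growth inhibition normalised to vehicle treatment.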

[6] = NCI Yeast Anticancer Drug Screen. Data for the mec2-1 strain (AID 157); conditions: S. cerevisiae mec2-1 strain, active compounds read high
How it was run: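 Mutant yeast (mec2-1) grown with compound; growth inhibition relative to vehicle control reported.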

[7] = NCI Yeast Anticancer Drug Screen. Data for the sgs1 mgt1 strain (AID 161);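 note: 0% = growth of cultures given vehicle only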; conditions: S. cerevisiae sgs1 mgt1 strain, active compounds read high
How it was run: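 Percent growth inhibition was derived by comparing compound-exposed mutant yeast with vehicle-exposed cultures. The strain carries alterations in DNA damage repair.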

[8] = NCI Yeast Anticancer Drug Screen. Data for the cln2 rad14 strain (AID 165);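 note: 0% = growth equal to vehicle treated cultures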; conditions: S. cerevisiae cln2 rad14 strain, active compounds read high
How it was run: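 Readout is yeast growth inhibition versus vehicle-treated controls, using a strain with cln2 and rad14 alterations exposed to compound.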

[9] = NCI Yeast Anticancer Drug Screen. Data for the bub3 strain (AID 167); conditions: S. cerevisiae bub3 mutant strain, active compounds read high
How it was run: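 Growth of a checkpoint-deficient yeast mutant is measured after compound exposure. Values represent inhibition relative to vehicle.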

[10] = NCI Yeast Anticancer Drug Screen. Data for the wt2 strain (AID 169);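 note: 0% = growth of vehicle-treated yeast cultures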; conditions: S. cerevisiae wt2 strain growth inhibition, active compounds read high
How it was run: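 Against vehicle-treated controls, the growth of yeast exposed to each compound was compared, and the inhibition was recorded.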

[11] = NCI Yeast Anticancer Drug Screen. Data for the mlh1 strain (AID 171);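 note: 0% = growth of vehicle-treated control cultures of the same strain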; conditions: S. cerevisiae mlh1 strain growth inhibition, active compounds read high
How it was run: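 Measured: yeast growth. Reference: vehicle-treated controls. Organism: strain with a defined alteration affecting DNA damage repair or cell cycle control, treated with compound.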

[12] = NCI Yeast Anticancer Drug Screen. Data for the sgs1 strain (AID 173);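 note: 0% = growth of vehicle-only control cultures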; conditions: S. cerevisiae sgs1 mutant, active compounds read high
How it was run: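 Each compound was added to cultures of the altered yeast strain. Growth was recorded, and inhibition was derived by comparison with vehicle controls.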

[13] = NCI Yeast Anticancer Drug Screen. Data for the mlh1 rad18 strain (AID 175); conditions: S. cerevisiae mlh1 rad18 strain growth inhibition, active compounds read high
How it was run: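 Genetically defined yeast (DNA repair-deficient) exposed to compounds; growth inhibition determined relative to vehicle.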

[14] = NCI Yeast Anticancer Drug Screen. Data for the rad18 strain (AID 177); conditions: S. cerevisiae rad18 mutant growth inhibition, active compounds read high
How it was run: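 Vehicle-treated cultures served as the baseline for scoring compound-induced growth inhibition in DNA-repair-mutant yeast.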

[15] = at 5.0 µM (retest, dose inferred, filed as 0.5)
[16] = at 50.0 µM (retest, dose inferred, filed as 5.0)

Measured: growth inhibition

COc1cc(O)c2c(O)c3c(c4c2c1[C@]1(C4)C(C)=CCCC1(C)C)[C@H](O)[C@@]1(O)CC(=O)C(C(N)=O)=C(O)[C@@]1(O)C3=O
inactive: [1]; at 1.2 µM -1% | [2]; at 1.2 µM -16% | [2]; at 3.7 µM 56% | [3]; at 1.2 µM -52% | [3]; at 3.7 µM 60% | [4]; at 1.2 µM -16% | [5]; at 1.2 µM -37% | [5]; [15] 2% | [6]; at 1.2 µM -36% | [7]; [15] 21% | [8]; [15] 1% | [9]; at 1.2 µM -1% | [9]; [15] -7% | [10]; at 1.2 µM -30% | [10]; at 3.7 µM -16% | [11]; at 1.2 µM -21% | [11]; at 3.7 µM 67% | [12]; at 1.2 µM -38% | [13]; [15] -5% | [14]; at 1.2 µM -21%
active: [1]; at 3.7 µM 92% | [1]; at 11.0 µM 98% | [1]; at 33.0 µM 98% | [1]; at 100.0 µM 95% | [2]; at 11.0 µM 98% | [2]; at 33.0 µM 97% | [2]; at 100.0 µM 93% | [3]; at 11.0 µM 97% | [3]; at 33.0 µM 96% | [3]; at 100.0 µM 89% | [4]; at 3.7 µM 94% | [4]; at 11.0 µM 99% | [4]; at 33.0 µM 98% | [4]; at 100.0 µM 93% | [5]; at 3.7 µM 87% | [5]; at 11.0 µM 97% | [5]; at 33.0 µM 96% | [5]; [16] 97% | [5]; at 50.0 µM 97% | [5]; at 100.0 µM 92% | [6]; at 3.7 µM 87% | [6]; [15] 83% | [6]; at 11.0 µM 98% | [6]; at 33.0 µM 98% | [6]; [16] 98% | [6]; at 50.0 µM 98.7% | [6]; at 100.0 µM 94% | [7]; [16] 98% | [7]; at 50.0 µM 98.7% | [8]; [16] 98% | [8]; at 50.0 µM 98.1% | [9]; at 3.7 µM 77% | [9]; at 11.0 µM 98% | [9]; at 33.0 µM 97% | [9]; [16] 98% | [9]; at 50.0 µM 98.2% | [9]; at 100.0 µM 94% | [10]; at 11.0 µM 97% | [10]; at 33.0 µM 96% | [10]; at 100.0 µM 95% | [11]; at 11.0 µM 97% | [11]; at 33.0 µM 97% | [11]; at 100.0 µM 95% | [12]; at 3.7 µM 88% | [12]; at 11.0 µM 97% | [12]; at 33.0 µM 97% | [12]; at 100.0 µM 93% | [13]; [16] 97% | [13]; at 50.0 µM 96.8% | [14]; at 3.7 µM 85% | [14]; at 11.0 µM 97% | [14]; at 33.0 µM 97% | [14]; at 100.0 µM 95%
